This is an account of results in PubChem BioAssay AID2284379 (EPA ToxCast).

Results filed as inconclusive are left out. Calls of active or inactive are those of the source. Rule for the calls: active = hit-call score of the fitted dose curve at least 0.9, where 1 is the maximum; inconclusive = response in the unintended direction; inactive = score below 0.9.

This assay can be described thus: ATG_M_32_EcoTox2: Attagene TRANS-FACTORIAL EcoTox-2 HepG2 Assay for M32 Transcription Factor (Internal Marker). On the procedure:
ATG_EcoTox2 is a cell-based, multiplexed assay created by modifying the existing Attagene TRANS-FACTORIAL system to include a panel of nuclear receptors from some or all the following species: human (Homo sapiens), african clawed frog (Xenopus laevis), rainbow trout (Oncorhynchus mykiss), japanese medaka (Oryzias latipes), and zebrafish (Danio rerio). The ECOTOX2-FACTORIAL format uses HepG2, a human liver cell line, with measurements taken at 24 hours after chemical dosing in a 24-well plate. ATG_M_32_EcoTox2 is one of 29 assay components calculated in the ATG_EcoTox2 assay. It is designed to make measurements of mRNA induction, a form of inducible reporter, as detected with fluorescence intensity signals by Reverse transcription polymerase chain reaction (RT-PCR) and Capillary electrophoresis technology.The assay endpoint ATG_M_32_EcoTox2 was analyzed in the positive analysis fitting direction relative to DMSO as the negative control and baseline of activity. Using a type of inducible reporter, measures of mRNA for gain-of-signal activity can be used to understand the background control at the transcription factor-level as they relate to the gene. Furthermore, this assay endpoint can be referred to as a secondary readout, because this assay has produced multiple assay endpoints where this one serves a background control function. To generalize the intended target to other relatable targets, this assay endpoint is annotated to the background measurement intended target family, where the subfamily is internal marker.
Human liver HepG2 cells are transiently transfected with multiple reporter transcription units (MRTUs) in 6-well plates using FuGene 6 reagent (Roche; 3 ml FuGene/1 mg DNA). The MRTU constructs are regulated by a cis-regulating element (promoter). Each RTU expresses a GAL4-UAS that regulates the transcription of a nearby target reporter gene sequence. A major difference between the CIS and TRANS system is that in CIS activities of endogenous TFs are measured, whereas the TRANS assay evaluates changes in activities of exogenous, chimeric NR-Gal4 proteins. […] At the end of 24 hour incubation, total RNA was isolated using TriZol reagent (Invitrogen). The isolated RNA is then reverse-transcribed using oligo(dT) primer and Mo-MLV reverse transcriptase (Invitrogen) with DNAse I (Ambion) treatment for 30 min. The one-tenth of the produced cDNA was amplified by PCR using Taq DNA polymerase (Invitrogen) and two reporter sequence-specific primers. The PCR products were fluorescently labeled by primer extension with 6-arboxyfluorescein (6-FAM) 5'-labeled reporter sequence-specific primer (2 min at 95 C, 20 s at 68 C and 10 min at 72 C) and these products were digested with 5U of HpaI (New England Biolabs) for 2h at 37 C. The fragments were purified using Qiaquick PCR columns (Qiagen), analyzed on an ABI 3130xL genetic analyzer (Applied Biosystems) with peak positions identified by using a set of X-rhodamine (ROX)-labeled MapMarker1000 molecular weight standards (BioVentures). The raw capillary electrophoresis data was processed using Attagraph software (Attagene).
`O=C(O)C(F)(F)C(F)(F)C(F)(F)C(F)(F)C(F)(F)C(F)(F)C(F)(F)F`: the molecule was called inactive.

As for `O=P(Oc1ccccc1)(Oc1ccccc1)Oc1ccccc1`, the call was inactive.

Turning to `[Cl][Sn]([c]1ccccc1)([c]1ccccc1)[c]1ccccc1`, the molecule was called inactive.

For `O=S(=O)(O)C(F)(F)C(F)(F)C(F)(F)C(F)(F)C(F)(F)C(F)(F)F`, the result was inactive.

`CCCCOCN(C(=O)CCl)c1c(CC)cccc1CC`: the result was inactive.
